rCAG binder: molecules binding r(CAG) RNA repeats. r(CAG) RNA repeat, TO-PRO-1 dye displacement fluorescence. inhibition, % at 3 µM. actives 1.3% (n = 370,000). AID 651821;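 active means inhibition above the plate cutoff, the mean of all test compounds on that plate plus 3 SD, cut at about 35% in these data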;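 further: 0% = DMSO alone and 100% = 100 µM mitoxantrone as full dye displacement; higher means more dye released from RNA so lower well fluorescence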
PHOSPHO1 block: PHOSPHO1 (human) inhibition | Q8TCT1 | recombinant PHOSPHO1, absorbance phosphatase assay | AID 1565 | inhibition, % at 13.3 µM | actives 1.1% (n = 290,000); in the data active means inhibition above about 60%
Target sequence (Q8TCT1 whole entry, looked up): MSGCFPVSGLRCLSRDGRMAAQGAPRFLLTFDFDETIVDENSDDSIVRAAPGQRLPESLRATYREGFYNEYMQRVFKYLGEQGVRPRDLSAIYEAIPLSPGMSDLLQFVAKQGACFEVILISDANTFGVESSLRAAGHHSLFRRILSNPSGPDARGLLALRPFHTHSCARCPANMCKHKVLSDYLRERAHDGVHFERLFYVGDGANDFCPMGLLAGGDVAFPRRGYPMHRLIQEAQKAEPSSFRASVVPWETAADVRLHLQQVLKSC
A3A deaminase: human APOBEC3A DNA deaminase inhibition; recombinant A3A, FAM/TAMRA ssDNA deamination fluorescence; inhibition, % at 20 µM; actives 0.41% (n = 330,000); AID 493011;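 active means at least 40% inhibition at 20 µM here, with at most 30% in a related deaminase screen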;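 further: plate controls were A3A with DMSO for no effect and wells lacking A3A enzyme for full effect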
ALR H2O2 inh: human ALR oxidase inhibition via reduced H2O2 | purified ALR, DTT oxidation, H2O2 HRP-luminol luminescence | actives 3.8% (n = 290,000) | inhibition, % (concentration not given with the values) | AID 485317 | P55789;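 active means mean replicate inhibition above about 79%, with every replicate also reaching it, limit read from the data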
Target sequence (P55789 whole entry, looked up): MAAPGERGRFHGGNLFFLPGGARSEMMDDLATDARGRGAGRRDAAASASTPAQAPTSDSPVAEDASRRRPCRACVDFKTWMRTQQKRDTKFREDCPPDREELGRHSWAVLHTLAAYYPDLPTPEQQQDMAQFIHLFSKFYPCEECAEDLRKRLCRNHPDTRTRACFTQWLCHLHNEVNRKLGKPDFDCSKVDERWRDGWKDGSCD
aDG glyco act: increases alpha dystroglycan glycosylation; Pro5-aDG cells, alpha-DG glycosylation AlphaScreen (IIH6); 0% Pro5, 100% B10-LARGE cell signal; actives 0.22% (n = 360,000); activation, % at 10 µM; AID 624168;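 active means activation of at least 8% versus controls, or a plate z-score of at least 8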;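 further: Pro5 are CHO cells carrying HIG-tagged alpha-DG that lacks glycosylation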
APOBEC3G inh: blocks human APOBEC3G single-stranded DNA deamination. Q9HC16. recombinant A3G, ssDNA deamination FAM/TAMRA fluorescence. inhibition, % at 20 µM. actives 0.28% (n = 330,000). AID 493012;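 active means inhibition of at least 40% at 20 µM, with no more than 30% in the related APOBEC3A deaminase screen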;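 further: plate controls were DMSO wells with A3G for no effect and wells lacking A3G enzyme for full effect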
A3A conf: APOBEC3A (human) deaminase inhibition, confirmed. shares compounds with A3A deaminase. recombinant A3A, ssDNA deaminase UDG fluorescence assay. inhibition, % at 20 µM. actives 63% (n = 1,400);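 active means inhibition reaching a set limit, 80% of the first screen's cutoff, at 20 µM in any replicate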;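 further: plate controls were DMSO wells with A3A for no effect and wells lacking A3A enzyme for full effect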
UDG A3A counter: UDG inhibition in APOBEC3A counter-screen. inhibition, % at 20 µM. shares compounds with A3A deaminase. AID 504714. UDG counterscreen, FAM/TAMRA uracil oligo fluorescence. 1,000 tested, under 10 active; call rule not given here
An asterisk follows results filed as active; · = no result given. Hits are enriched below; roughly 5.4% of the tested compounds scored in any of these assays.

SMILES	rCAG binder	PHOSPHO1 block	A3A deaminase	ALR H2O2 inh	aDG glyco act	APOBEC3G inh	A3A conf	UDG A3A counter
CCCCC(=O)N(C)c1c(C)nc2ccc(C(=O)NCc3ccccc3OC)cn12	-2.0	·	·	·	0.4	·	·	·
CCOC(=O)C1CCCN(CC(=O)Nc2cc(C)cc(C)c2)C1 (configuration not stated)	-6.7	-7.3	60.1*	7.5	0.0	29.7	28.8	·
CC1CCN(S(=O)(=O)c2ccc(NC(=O)CN3C(=O)NC(C)(c4ccccc4)C3=O)cc2)CC1 (configuration not stated)	6.6	·	49.0*	-19.7	0.1	4.5	-3.3	·
CCOc1c(Br)cc(Br)cc1/C=C1\SC(N)=NC1=O	7.4	-6.3	69.1*	-10.0	0.2	17.6	82.2*	2.0
O=C(NCCc1ccc(F)cc1)c1ccc2c(c1)ncn2C1CCCCC1	1.4	·	·	·	·	·	·	·
c1ccc2oc(NC3=NCN(C4CCCCC4)CN3)nc2c1	8.4	14.9	-3.2	-5.6	-0.2	-9.6	·	·
O=C(c1cccnc1)N1CCN(c2ccc(Cl)cc2)CC1	-4.6	-1.0	47.7*	42.6	0.0	-6.0	-4.2	-1.6
COc1cccc2cc(-c3nnc(-c4ccccc4)o3)c(=O)oc12	3.6	-5.7	-3.0	-3.7	0.0	-5.7	·	·
C#CCNC(=O)C[C@H]1C[C@@]2(C(=O)OC)C(=C[C@H](C3CCCC3)O[C@@H]2C)N(CCC2=CCCCC2)C1=O	6.1	·	·	·	·	·	·	·
COc1ccccc1OC(C)C(=O)N1CCN(Cc2ccc3c(c2)OCO3)CC1 (configuration not stated)	-5.0	3.0	57.2*	-6.5	0.1	13.2	48.5*	-3.4
COc1ccc(NC(=O)C2CCCN(S(=O)(=O)c3cccnc3)C2)c(OC)c1 (configuration not stated)	-0.7	0.7	-0.1	·	0.2	-4.2	·	·
COc1ccc2c(C(c3ccccc3O)C3CCCN3S(=O)(=O)c3ccc(C)cc3)cn(C)c2c1 (configuration not stated)	11.4	·	·	·	·	·	·	·
Cn1c(-c2ccc([N+](=O)[O-])cc2)nc2ccccc21	1.1	3.5	-1.0	-19.2	-0.1	-0.2	·	·
COc1ccc(-c2noc(CSc3nc(-c4ccccc4)cc(=O)[nH]3)n2)cc1	·	102.0*	55.8*	-9.3	0.0	13.6	22.1	·
Cc1ccc2c(c1)S/C(=C/c1ccc[n+](CCO)c1)N2C	-2.8	1.7	55.6*	33.6	-0.3	14.9	88.2*	2.0
COc1cccc(-c2nc(CS(=O)(=O)CC(=O)NCc3ccccc3OC)c(C)o2)c1	2.2	-14.7	-3.6	44.5	0.2	-13.0	·	·
CCCCNC(=O)[C@H]1C[C@H]1[C@@H](O)[C@H](CO)NC(=O)[C@H](Cc1ccccc1)NC(=O)OC(C)(C)C	-6.3	-1.7	66.1*	0.2	0.1	-7.8	-9.4	-0.9
COc1cc(C(=O)N(Cc2ccccc2)c2cccc(C)c2)ccc1OCC(=O)N1CCOCC1	-0.7	·	·	·	-0.5	·	·	·
CCN(CC)S(=O)(=O)c1cccc(C(=O)Nc2ccc(S(=O)(=O)NC3=NCCCCC3)cc2)c1	-2.3	·	55.1*	5.9	0.1	3.2	7.4	·
Cc1sc(NC(=O)Cc2ccc3c(c2)OCO3)nc1-c1ccc2c(c1)CCN2C(=O)c1ccc(F)cc1	14.0	-10.7	-1.9	-5.1	0.3	-4.1	·	·
Cc1cc(/C=C2\SC(=O)N(C)C2=O)c(C)n1-c1ccc(S(N)(=O)=O)cc1	4.0	-16.3	50.2*	1.8	0.3	15.7	63.2*	-0.8
Cc1ccc2c(c1)S/C(=C\c1cccc[n+]1C)N2CCO	-0.8	·	58.5*	38.5	0.0	26.1	88.6*	4.0
CCCOc1ccc(-c2cc(C(C)=O)c3n(c2=O)CCC3)cc1	0.5	·	·	·	·	·	·	·
CN1CCN(S(=O)(=O)c2cccc(C(=O)N(C)CC(=O)Nc3ccc(F)c(F)c3F)c2)CC1	-3.6	·	56.6*	2.6	0.0	22.5	66.1*	-2.0
N#C/C(=C/c1cc(Cl)c(O)c(Cl)c1)C(=O)N1CCCCC1	1.3	9.7	-4.0	36.6	0.1	-6.1	·	·
Cc1ccc(-n2c(COc3ccccc3)nnc2SCC(=O)Nc2ccccc2-c2ccccc2)cc1	6.5	·	·	·	·	·	·	·
OCCNC1=NCCN1	-0.7	-64.7	56.0*	-4.3	0.9	17.9	76.4*	1.4
